Screening results deposited in PubChem BioAssay by National Center for Advancing Translational Sciences (NCATS).
KDM5B inh – KDM5B demethylase inhibition; Q9UGL1; KDM5B demethylase, FDH-coupled NADH fluorescence (FDH is formaldehyde dehydrogenase); Potency, µM (series often up to 57.7 µM), actives largely listed as inhibitors; 220,000 compounds, 2.6% hits; AID 1347165; active = well fitted inhibition curve with a large enough effect; also: 0% is about no effect; nearly all actives have a fitted effect of over 70% in size
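Measured: NADH fluorescence change, 30 min, RT. System: KDM5BΔAP 200 nM final, H3K4me3 peptide, α-KG, Fe(II), ascorbate, NAD⁺ plus FDH, pH 7.5 HEPES. Compounds: titrated, 10 min pre-incubation with enzyme.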
An asterisk follows results filed as active; i = inactive. The entries come from a sample that favours hits as a whole. Potency is read from the fitted curve at half-maximal effect.

SMILES	KDM5B inh
CN1CCN(C(=O)Cc2cccn2-c2ccc(F)cc2)CC1	i
O=C(Nc1ccc(=O)n2c1[C@@H]1C[C@@H](CN(S(=O)(=O)c3ccccc3)C1)C2)c1cncnc1	i
CN1CCC2(CC1)N1CC3(C)CN2CC(C)(C1)C3=O	i
CC1c2cccn2-c2ccccc2CN1C(=O)Nc1ccc(F)cc1F (centres undefined)	i
COc1ccccc1-c1cc([C@H]2CN3CC[C@H]2C[C@@H]3COC(=O)Nc2ccc(C(C)C)cc2)n(C)n1	i
COc1ccc(NC(=O)N2C[C@@H]3C[C@H](C2)c2c(NC(=O)CSC)ccc(=O)n2C3)cc1	i
O=C1NCc2ccccc2CC12CCCN(Cc1ccccn1)C2 (centres undefined)	i
CN1CCN(C(=O)Cc2c[nH]c3ncc(-c4cccc(Cl)c4)cc23)CC1	35µM*
CC(=O)c1cccc(NC(=O)NC[C@H]2C[C@@H]3CCN2C[C@@H]3c2cc(-c3ccc(F)cc3)nc(C)n2)c1	i
COc1ccccc1-c1cc([C@H]2CN3CC[C@H]2C[C@@H]3COC(=O)NC(C)C)nc(C)n1	40µM*
COc1cc(NC(=O)OC[C@H]2C[C@@H]3CCN2C[C@@H]3c2cc(-c3ccc(N(C)C)cc3)nc(C)n2)cc(OC)c1	i
O=C(CN1CCN(C(=O)Cc2c[nH]c3ccccc23)CC1)NC1CC1	i
NCCc1noc(C2CC2)n1	i
Cc1noc(C)c1COc1ccc(CC(=O)N2CCN(CC(=O)N3CCCCC3)CC2)cc1	i
COC[C@H]1CCCN1C[C@H]1CN2CC[C@H]1C[C@@H]2CN	i
COc1ccc(-c2cc([C@H]3CN4CC[C@H]3C[C@@H]4CNC(=O)Nc3ccccc3)n(C)n2)cc1	i
CCCNC(=O)OC[C@H]1C[C@@H]2CCN1C[C@@H]2c1cc(-c2ccccc2OC)nc(C)n1	35µM*
O=C(c1cncnc1)N1C[C@@H]2C[C@H](C1)c1c(-c3ccc4ccccc4c3)ccc(=O)n1C2	i
Cn1nc(-c2ccc3ccccc3c2)cc1[C@H]1CN2CC[C@H]1C[C@@H]2CNC(=O)Nc1cccc(C#N)c1	i
CCCS(=O)(=O)Nc1ccc(=O)n2c1[C@@H]1C[C@@H](CN(C(=O)Nc3ccc(OC)cc3)C1)C2	28µM*
O=C(c1cnccn1)N1C[C@@H]2C[C@H](C1)c1ccc(-c3cccc(C(F)(F)F)c3)c(=O)n1C2	18µM*
O=[S+]1([O-])NC2(CCN(Cc3ccccc3)C2)COc2ccncc21 (centres undefined)	i
O=C(NC[C@H]1C[C@@H]2CCN1C[C@@H]2CN1C[C@@H]2C[C@H](C1)c1cccc(=O)n1C2)c1ccc(C(F)(F)F)cc1	i
CCNC(=O)Nc1ccc(OCC(=O)N2CCN(CC(C)C)CC2)nc1	i
Cc1ncc2c(n1)C[C@@H]1CC[C@H]2N1C(=O)CC1CCCC1	i
SMILES	KDM5B inh
O=c1ccc(-c2ccccc2)c2n1C[C@H]1C[C@@H]2CN(Cc2ccc(CO)o2)C1	i
Cc1nc(-c2ccc(C(F)(F)F)cc2)cc([C@H]2CN3CC[C@H]2C[C@@H]3CNC(=O)C(C)(C)C)n1	i
CN(C)C1CNC1	i
COc1ccc(-c2cn(C[C@H]3C[C@@H]4CCN3C[C@@H]4C(=O)N(C)C)nn2)cc1	i
CC(=O)c1cccc(NC(=O)OC[C@H]2C[C@@H]3CCN2C[C@@H]3c2cc(C3CCCC3)nc(C)n2)c1	i
CCCS(=O)(=O)N1C[C@@H]2C[C@H](C1)c1ccc(-c3ccc4ccccc4c3)c(=O)n1C2	i
CC(=O)N1CCC2(C1)N=C(c1cccnc1)C(=O)N2 (centres undefined)	35µM*
Cc1cc(C(=O)N2[C@H]3CC[C@@H]2c2cnc(-c4ccc(F)cc4)nc2C3)nn1C	i
COCCC(=O)N1CCC2(CC1)C(=O)Nc1cc(Oc3cccc(N(C)C)c3)c(OC)cc12	i
c1nc(N2C[C@@H](c3ccc4c(c3)OCO4)[C@@H]3[C@H]2C2CCN3CC2)c2[nH]cnc2n1	i
COc1ccc(C(=O)N2CCC3(CC2)c2nccn2-c2ccccc2CN3C)cc1OC	i
C=CCNC(=O)NC[C@H]1C[C@@H]2CCN1C[C@@H]2c1cc(C(CC)CC)nc(-c2ccncc2)n1	i
N#Cc1ccccc1S(=O)(=O)N1C[C@@H]2C[C@H](C1)c1c(-c3ccccc3F)ccc(=O)n1C2	i
Cc1cc(CN2CCCC3(C2)NC(=O)c2ccccc2O3)no1 (centres undefined)	i
Cc1nc(-c2ccccc2Br)cc([C@H]2CN3CC[C@H]2C[C@@H]3CNC(=O)CSCC(=O)O)n1	25µM*
COCCN1CCN(C(=O)C2C(C)(C)C2(C)C)[C@H]2CS(=O)(=O)C[C@H]21	i
Cn1cc(-c2cnc3[nH]cc(CC(=O)N4CCN(Cc5ccccc5)CC4)c3c2)cn1	28µM*
O=C1CO[C@H]2CN(Cc3ncc[nH]3)C[C@H]2N1Cc1ccncc1	35µM*
O=C1CO[C@H]2CN(Cc3ccco3)C[C@H]2N1Cc1cccnc1	i
O=C(CN1CCCC1=O)NCc1ccccc1C(F)(F)F	i
FC(F)(F)CN1C2CCC1CN(c1cncc(Cl)c1)C2	i
COc1ccccc1-c1cc([C@H]2CN3CC[C@H]2C[C@@H]3CNC(=O)CCC(=O)O)nc(C)n1	32µM*
Cc1cccn2c(CC(=O)N3CCN(C)[C@@H]4CS(=O)(=O)C[C@@H]43)cnc12	28µM*
COc1ccc2c(c1)C1(CCN(C(=O)Nc3ccc(OC)c(OC)c3)C1)C(=O)N2 (centres undefined)	i
O=C(NC1CCCCC1)N1C[C@@H]2C[C@H](C1)c1c(/C=C/c3ccc(Cl)cc3)ccc(=O)n1C2	i
SMILES	KDM5B inh
Cc1ccsc1C(=O)N1CCC2(CC1)NCc1ccccc1-n1ccnc12	i
Cc1nc(-c2ccccc2Br)cc([C@H]2CN3CC[C@H]2C[C@@H]3CNC(=O)c2ccco2)n1	i
COC(=O)c1ccc(C2SCC(=O)Nc3n[nH]c(C)c32)cc1 (centres undefined)	i
CC(C)(C)CC(=O)N1C[C@@H]2C[C@H](C1)c1ccc(NC(=O)Nc3cccc(F)c3)c(=O)n1C2	28µM*
CCNC(=O)NC(=O)C(C)N1CCN(C(=O)Cc2c[nH]c3ccccc23)CC1 (centres undefined)	i
COc1cc2c(cc1OC1CCCC1)NC(=O)C21CCN(Cc2cccnc2)CC1	i
N#Cc1cccc(NC(=O)N2C[C@@H]3C[C@H](C2)c2c(-c4ccccc4)ccc(=O)n2C3)c1	i
Cc1nc(-c2ccc(N(C)C)cc2)cc([C@H]2CN3CC[C@H]2C[C@@H]3CNC(=O)NC(C)C)n1	11µM*
C#CCN(C)C[C@H]1CN2CC[C@H]1C[C@@H]2CNC(=O)c1ccccc1	i
Cc1ccccc1C(=O)N1CCC2(CC1)c1nccn1-c1ccccc1CN2CC(C)C	i
COc1ccccc1NC(=O)N1C[C@@H]2C[C@H](C1)c1c(C3CCCCC3)ccc(=O)n1C2	i
O=C(c1ccc(F)cc1)N1C[C@@H]2C[C@H](C1)c1c(-c3cc4ccccc4s3)ccc(=O)n1C2	i
O=C(C1CCCCC1)N1C[C@@H]2C[C@H](C1)c1c(/C=C/c3ccc(Cl)cc3)ccc(=O)n1C2	25µM*
